From PubChem BioAssay AID431 (Sanford-Burnham Center for Chemical Genomics, 2006)
Hit rate of the full screen: of about 63,000 compounds, about 1,100 (1.7%) were called active.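 The calls were made as follows: active = compounds whose percent cytotoxicity in the single-dose primary screen, scaled between solvent and toxic-drug controls, exceeds 50; inactive = the rest.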 The sample as a whole holds a higher share of actives than the screen did. Entries with a potency or affinity are not part of this list.

Assay: viability loss of HPDE-C7K cells – cell-based, fluorescence, HTS, primary screen (AID 431);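 also: 0% = DMSO solvent wells and 100% = doxorubicin-treated wells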
Settings: HPDE-C7K KRASV12 cells, Alamar Blue viability, 48 h; at 10 µM; hits give high values

SMILES | cytotoxicity
CC1CCCN(C(=O)Cn2nnc(-c3cccnc3)n2)C1 (stereo unspecified) | 1% (inactive)
O=C(CSc1nc(-c2ccco2)cc(C(F)(F)F)n1)Nc1cccnc1 | -0.8% (inactive)
COc1ccc(NC(=O)C2CCCN2C(=O)NCc2ccccc2)c(OC)c1 (stereo unspecified) | -13.7% (inactive)
CCc1nnc(NC(=O)c2cccc(C(=O)Nc3nnc(CC)s3)n2)s1 | 53.1% (active)
COc1ccc(-c2nc3cc(NC(=O)c4ccc5c(c4)OCO5)ccc3o2)cc1 | -6.9% (inactive)
COc1ccccc1-c1cc(C(F)(F)F)nc(N2CCOCC2)n1 | -4.5% (inactive)
O=C(CSc1c2c(nc3ccc(Cl)cc13)CCCC2)N1CCN(C(=O)c2ccco2)CC1 | 105% (active)
COc1cc(S(=O)(=O)N2CCC(N3CCCCC3)CC2)ccc1-n1cnnn1 | 12.7% (inactive)
COC(=O)Cc1cc(=O)n(-c2ccccc2)[nH]1 | -4.1% (inactive)
CC(C)(C)c1ccc(C(O)CCCN2CCC(C(O)(c3ccccc3)c3ccccc3)CC2)cc1 (stereo unspecified) | 121% (active)
COc1ccc(CCNS(=O)(=O)c2ccc3c(c2)CCN3C(=O)C2CC2)cc1OC | -6.7% (inactive)
CCOC(=O)c1cc2c(=O)n3cccc(C)c3nc2n(C)c1=N | 58.1% (active)
O=C(COc1cc(Cl)ccc1Cl)Nc1nnc(CC(=O)N2CCOCC2)s1 | -20% (inactive)
CCc1ccccc1S(=O)(=O)Cc1ccc(C(=O)NCC2CCCO2)o1 (stereo unspecified) | -0.8% (inactive)
CC(C)Cn1c(N)c(C(=O)NCC2CCCO2)c2nc3ccccc3nc21 (stereo unspecified) | 22.7% (inactive)
CCc1nnc(NC(=O)OCc2ccccc2)s1 | -11.2% (inactive)
N#CC1=C(N)Oc2cc(O)ccc2C1c1ccccc1 (stereo unspecified) | 1.7% (inactive)
CCC(c1nc2ccccc2c(=O)n1CCCn1ccnc1)N1C(=O)c2ccccc2C1=O (stereo unspecified) | -3.6% (inactive)
COc1ccc(Cl)cc1CN1CCN(c2nc(C)cc(C)c2C#N)CC1 | 22.3% (inactive)
CCOC(=O)C1CCN(Cc2ccccc2C(F)(F)F)CC1 | -13.3% (inactive)
CCOC(=O)N1CCN(C(=O)c2ccc3c(c2)N(CC)CCS3)CC1 | 1% (inactive)
C=CCOc1ccccc1/C=N/O | -4.8% (inactive)
O=C(Cc1ccccc1)N(c1ccc(F)cc1)C1C=CS(=O)(=O)C1 (stereo unspecified) | 3.4% (inactive)
CCCCS(=O)(=O)/C=C\C1C2C=CC(C2)C1S(=O)(=O)CCCC (stereo unspecified) | -2.6% (inactive)

SMILES | cytotoxicity
CCOC(=O)c1ccc(NC(=O)CCc2nc(-c3ccc(Cl)cc3)no2)cc1 | 0.1% (inactive)
Cc1ccccc1NC(=O)c1c(F)c(F)c(F)c(F)c1F | -12% (inactive)
N#Cc1nc(-c2ccc(F)cc2)oc1N1CCCC1 | 3.4% (inactive)
CCN1C(=O)CC(C(=O)Nc2ccc(F)cc2)SC1=Nc1cccc(OC)c1 (stereo unspecified) | -9.1% (inactive)
CCOC(=O)C(Cc1ccccc1)NC(=O)CCc1c(C)nc2ncnn2c1C (stereo unspecified) | -0.7% (inactive)
Cc1ccc(C)c(C(=O)CSc2nnnn2-c2cccnc2)c1 | 0.6% (inactive)
CN(CC(=O)Nc1ccccc1Cl)C(=O)COC(=O)CNC(=O)c1ccc(Br)o1 | -18.6% (inactive)
Cc1ccccc1-c1nnc(-c2ccc(Br)cc2)o1 | 0.4% (inactive)
CCCCOc1ccc(C(=O)N2CCCCCC2)cc1 | -8.5% (inactive)
N#Cc1nc(-c2ccc(OCc3ccccc3)cc2)oc1NCCN1CCOCC1 | 12.8% (inactive)
Cc1[nH]c(-c2ccco2)nc1C(=O)O | 1.6% (inactive)
CS(=O)(=O)c1ccc2nc(NC(=O)c3cccs3)sc2c1 | 3% (inactive)
O=C(O)c1[nH]c2ccc(Cl)cc2c1CC(=O)N1CCN(C(=O)c2ccco2)CC1 | 3.2% (inactive)
O=C(Oc1cccc2cccnc12)c1cccc(-n2cnnn2)c1 | 23.3% (inactive)
CCCC(=O)N1CCN(S(=O)(=O)c2cc(Cl)ccc2OC)CC1 | -3.6% (inactive)
COc1ccc(-c2csc(NC(C)=O)n2)cc1OC | 10.2% (inactive)
O=C(CN(C1CCCCC1)S(=O)(=O)c1ccc(F)cc1)NC1CC1 | -2.7% (inactive)
O=C(Nc1ccc(N2CCOCC2)c(Cl)c1)c1c(F)c(F)c(F)c(F)c1F | 64.4% (active)
c1ccc(CSc2nnc(-c3c[nH]c4ccccc34)o2)cc1 | 1.1% (inactive)
CC(C)C1CC(c2csc(N)n2)CCO1 (stereo unspecified) | 7.1% (inactive)
Cc1ccc(C(C)C)cc1S(=O)(=O)NCc1cccnc1 | 0.8% (inactive)
Cc1cccc2cc(C#N)c(N3CCN(C)CC3)nc12 | 1.8% (inactive)
COc1ccc(N(C(=O)c2cccc(OC)c2OC)C2C=CS(=O)(=O)C2)cc1 (stereo unspecified) | -2.9% (inactive)
O=C(CCCN1CCOCC1)c1ccc2c(c1)OCCO2 | -11.1% (inactive)

SMILES | cytotoxicity
COc1ccc(-n2ccnc2SCC(=O)NCc2ccc3c(c2)OCO3)cc1 | 3.4% (inactive)
O=S(=O)(Nc1ccc2c(c1)OCCO2)c1cccc2cccnc12 | 4.7% (inactive)
Fc1cccc2sc(Nc3nnc(-c4ccco4)o3)nc12 | 29.2% (inactive)
CCc1c(C)nc2ncnn2c1NCCc1ccc(OC)cc1 | 64.2% (active)
Nc1c(C(=O)NCC2CCCO2)c2nc3ccccc3nc2n1-c1ccccc1 (stereo unspecified) | 10.6% (inactive)
c1ccc2c(c1)oc1c(Nc3ccc4c(c3)OCO4)ncnc12 | -23.6% (inactive)
COC(=O)c1[nH]c2c(c1C)C(=O)CC(c1cc(OC)ccc1OC)C2 (stereo unspecified) | 18.9% (inactive)
CCOC(=O)C1=C(N)n2c(s/c(=C/c3ccco3)c2=O)=C(C(=O)OC)C1c1ccco1 (stereo unspecified) | 73.7% (active)
COc1ccc(C2CC(C(F)(F)F)n3nc(C(=O)Nc4ccc5c(c4)OCO5)cc3N2)cc1 (stereo unspecified) | -10.9% (inactive)
COc1ccc(C(CC(=O)O)NS(=O)(=O)c2ccc(C)cc2)cc1OC (stereo unspecified) | -5.1% (inactive)
COc1ccc(NS(=O)(=O)c2cc(C)ccc2C)cc1 | 35.3% (inactive)
CCCn1c(SCC(=O)NCC2CCCO2)nc2c1c(=O)n(C)c(=O)n2C (stereo unspecified) | 2.7% (inactive)
COc1ccc(CCNC(=O)CCn2c(=O)oc3ccccc32)cc1 | -9.7% (inactive)
COc1cc(C(=O)Nc2cccc(-c3nc4cc(C)ccc4o3)c2)cc(OC)c1OC | 43.8% (inactive)
Nc1nc(F)nc2c1ncn2[C@@H]1O[C@H](CO)[C@@H](O)[C@@H]1O | 42.7% (inactive)
CC1CCN(C(=O)c2ccc(COc3ccccc3Cl)o2)CC1 | -8.5% (inactive)
CCSC1=C(C#N)C2(CCCC2)C(C#N)=C(N)N1 | 18.9% (inactive)
CSc1nc2ccc(S(=O)(=O)NC3CCCCC3)cc2s1 | 6.2% (inactive)
CCCc1ccc(Oc2cn[nH]c2-c2ccc(O)cc2O)cc1 | 29.1% (inactive)
COC(=O)C1=C(C)n2nnnc2NC1c1ccc(Cl)cc1 (stereo unspecified) | 69.3% (active)
c1ccc(CNc2c3c(nc4ncnn24)CCCC3)nc1 | -2.6% (inactive)
O=C(c1ccc2ccccc2c1)N1CCN(c2ccccc2)CC1 | -11.6% (inactive)
COc1ccc2c(c1)CCc1c(C(=O)Nc3ccn(Cc4ccc(C)cc4)n3)noc1-2 | -1.5% (inactive)
